Data reported in PubChem BioAssay (NCI).
The panel holds about 83,000 compounds, 20% with a hit somewhere; the sample as a whole holds those more often.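 The test compound was applied at a single concentration to cells in 96-well plates for 48 hours, and percent growth was recorded.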 Values without a mark were called inactive. Calls of active or inactive are those of the source. Rule for the calls: active = growth percent below 10; inactive = the rest.

Experiments:
Assay in all cases: NCI-60 one-dose screen, 48 h (100 = growth as untreated, 0 = no growth, -100 = all killed)
Conditions in all cases: 10 µM unless noted
[1] = tested on: SR leukemia
[2] = tested on: RPMI-8226 leukemia
[3] = tested on: OVCAR-8 ovarian
[4] = tested on: OVCAR-5 ovarian
[5] = tested on: OVCAR-4 ovarian
[6] = tested on: SK-OV-3 ovarian
[7] = tested on: IGROV1 ovarian
[8] = tested on: OVCAR-3 ovarian
[9] = tested on: HS 578T breast
[10] = tested on: NCI/ADR-RES ovarian
[11] = tested on: T-47D breast
[12] = tested on: BT-549 breast
[13] = tested on: MDA-MB-435 melanoma
[14] = tested on: SW-620 colon
[15] = tested on: MCF7 breast
[16] = tested on: HCT-116 colon
[17] = tested on: HCC-2998 colon
[18] = tested on: KM12 colon

| Structure (SMILES) | growth [1] | growth [2] | growth [3] | growth [4] | growth [5] | growth [6] [%] | growth [7] | growth [8] | growth [9] | growth [10] | growth [11] | growth [12] | growth [13] | growth [14] | growth [15] | growth [16] | growth [17] | growth [18] |
| --- | --- | --- | --- | --- | --- | --- | --- | --- | --- | --- | --- | --- | --- | --- | --- | --- | --- | --- |
| Nc1ccccc1C#Cc1ccccc1C#Cc1ccc(OCCCCCCOc2ccc(C#Cc3ccccc3C#Cc3ccccc3N)cc2)cc1 | 94.7% | 94% | 95.6% | 90.7% | 105% | 92.5 | -7.54% (active) | 109% | 113% | 93% | 90.1% | 104% | 97.5% | 98.9% | 74.7% | 110% | 95.5% | 113% |
| COc1ccc(OC)c2c1CCC1(C2)NC(=O)NC1=O (stereo not given) | 102% | 102% | 97.8% | 101% | 101% | 102 | 110% | 126% | 85.6% | 102% | 109% | 114% | 95.9% | 103% | 92.4% | 107% | 106% |  |
| COc1ccc2nc(N/N=C(\C)c3ccccn3)cc(C)c2c1 | -40.9% (active) | -25.1% (active) | 0.111% (active) | 20% | 14.8% | 15.8 | -44.1% (active) | -78.5% (active) | 6.09% (active) | 12.4% | 0.953% (active) | -87.8% (active) | -94.9% (active) | -68% (active) | -74.6% (active) | -68.7% (active) | -68.3% (active) | -35.7% (active) |
| COc1cc(/C=C/C(=O)C(C(=O)/C=C/c2ccc(OC(=O)CCNC34CC5CC(CC(C5)C3)C4)c(OC)c2)C(=O)CCNC23CC4CC(CC(C4)C2)C3)ccc1OC(=O)CCNC12CC3CC(CC(C3)C1)C2 (stereo not given) | -48.6% (active) | -51.6% (active) | 8.87% (active) | 37.8% | 25.8% | 42.8 | -33.2% (active) | 14.9% | 6.55% (active) | 41.7% | 41.6% | -24.2% (active) | -29.9% (active) | -22.7% (active) | 14.4% | -48.8% (active) | -48% (active) | -5.8% (active) |
| N#CSCC1CC(O)(c2ccccc2)C(c2ccccc2)C(c2ccc(Cl)cc2)O1 (stereo not given) | -16% (active) | -4.14% (active) | -86.1% (active) | 0.178% (active) | -32.7% (active) | 49.5 | -30.7% (active) | -100% (active) | -32.3% (active) | -71.5% (active) | -35.3% (active) | -57.8% (active) | -65.2% (active) | -76.2% (active) | -51.5% (active) | -92.9% (active) | -86.2% (active) | -96% (active) |
| C[N+]1(C)C2CC[C@@H]1CC(OC(=O)C(O)c1ccccc1)C2 (stereo not given in full) | 115% | 93.9% | 108% | 106% | 110% | 117 | 103% | 121% | 119% | 103% | 109% | 99.6% | 99.1% | 109% | 106% | 102% | 96.6% | 109% |
| COc1cnc2c(c1)C(=O)c1c-2n(CCCNC2=NCCS2)c(=O)c2cc(F)ccc12 | -8.78% (active) | -14.3% (active) | 31.3% | 53.2% | 63.1% | 11.1 | 38% | 32.6% | 65.5% | 34.6% | 19.1% | 13.4% | 41.8% | -22% (active) | 3.19% (active) | -75.3% (active) | 65.5% | 46.7% |
| CNNc1ncnc2c1cnn2-c1ccc(S(N)(=O)=O)cc1 | 65.6% | 94% | 81.8% | 99.8% | 106% | 115 | 104% | 87.7% | 104% | 87% | 98.2% | 109% | 114% | 98.6% | 104% | 100% | 99.3% |  |
| COc1ccc2c(c1)c(CC(=O)[Se]C)c(C)n2C(=O)c1ccc(Cl)cc1 | 13.4% | 62.6% | -46.9% (active) | 36.8% | 37.2% | 40.7 | -3.14% (active) | -12.4% (active) | 8.49% (active) | 3.71% (active) | 80.6% | -80.8% (active) | -20% (active) | 29.9% | 16% | 0.342% (active) | 68.8% | 61.6% |
| Cc1ccc(C2=Nc3c(ccc4c(C)c(C)c(=O)oc34)OC2)cc1 | 103% | 94.4% | 98.6% | 103% | 116% | 106 | 98.5% | 107% | 110% | 97.3% | 89.8% | 94% | 104% | 108% | 115% | 95.5% | 96.1% | 97.8% |
| CCCCCCCCCCOC(C)=O | 98.6% | 99.1% | 101% | 101% | 103% | 110 | 96.2% | 110% | 101% | 111% | 100% | 118% | 106% | 106% | 93.6% | 112% | 109% | 113% |
| O=C1CSC(c2ccccc2O)N1c1nnc(Cn2ccnc2)o1 (stereo not given) | 43.9% | 36.1% | 58.8% | 97.2% | 64.4% | 74.2 | 67.7% | 37.8% | 80.6% | 26% | 60.6% | 64.5% | 13.4% | 61.5% | 47.9% | 50.8% | 67.1% | 45.1% |
| O=Cc1ccccc1C(=O)O | 89.8% | 106% | 104% | 97.9% | 92.6% | 104 | 110% | 102% | 100% | 104% | 97.2% | 102% | 96.6% | 102% | 93.7% | 99.6% | 98.1% | 97.9% |
| CCCCCCCCCCCCCCCCNC(=O)Nc1ccc2ccccc2c1 | 95.6% | 102% | 104% | 111% | 113% | 101 | 101% | 116% | 107% | 110% | 108% | 97.4% | 103% | 94.2% | 94.5% | 101% | 109% |  |
| O=C1C(=O)/C(=C/c2ccccc2)CCCCCC/C1=C/c1ccccc1 | -13.5% (active) | -33.5% (active) | 29.9% | 114% | 60.9% | 98.2 | 5% (active) | 21% | 81.4% | 80.1% | 47.6% | 16.4% | -41.8% (active) | -19.1% (active) | 6.04% (active) | -23.7% (active) | -22.3% (active) | -23.6% (active) |
| O=C1/C(=C\c2coc3ccccc3c2=O)c2ccccc2N1c1c(Cl)cccc1Cl | 19.5% | 10.2% | 31.6% | 102% | 49.5% | 74.8 | 48.7% | 16.8% | 27.4% | 36.1% | 30% | 41.1% | 14.5% | 35% | 31.6% | 35.6% | 53% | 27.1% |
